# In ChEMBL document CHEMBL2218924, “A broad activity screen in support of a chemogenomic map for kinase signalling research and drug discovery” (Biochem J, 2013):
# Biological target: Interleukin-1 receptor-associated kinase 1 (Homo sapiens) (UniProt P51617)
# Conditions: at 1 µM
# Chain of Interleukin-1 receptor-associated kinase 1 (Homo sapiens) (P51617 whole entry, looked up): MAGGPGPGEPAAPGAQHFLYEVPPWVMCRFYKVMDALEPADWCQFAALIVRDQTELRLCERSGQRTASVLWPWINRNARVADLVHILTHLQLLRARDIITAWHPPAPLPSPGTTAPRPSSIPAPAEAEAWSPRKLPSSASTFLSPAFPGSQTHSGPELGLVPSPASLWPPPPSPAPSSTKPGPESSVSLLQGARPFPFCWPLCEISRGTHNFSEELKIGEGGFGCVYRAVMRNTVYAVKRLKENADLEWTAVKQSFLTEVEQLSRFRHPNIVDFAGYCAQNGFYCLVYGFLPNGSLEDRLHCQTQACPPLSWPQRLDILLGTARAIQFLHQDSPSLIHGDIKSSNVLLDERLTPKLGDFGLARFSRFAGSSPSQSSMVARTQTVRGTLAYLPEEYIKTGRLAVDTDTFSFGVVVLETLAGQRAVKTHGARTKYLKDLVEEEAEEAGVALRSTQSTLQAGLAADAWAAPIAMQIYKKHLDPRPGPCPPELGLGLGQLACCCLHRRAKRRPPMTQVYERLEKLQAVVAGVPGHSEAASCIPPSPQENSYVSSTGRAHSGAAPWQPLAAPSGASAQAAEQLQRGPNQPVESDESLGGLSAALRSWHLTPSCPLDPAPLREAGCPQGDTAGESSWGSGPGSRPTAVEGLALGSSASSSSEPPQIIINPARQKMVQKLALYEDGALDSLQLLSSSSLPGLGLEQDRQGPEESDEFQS
row,SMILES,residual activity [%]
1,COc1cc2nccc(Oc3ccc(NC(=O)Nc4cc(C)on4)c(Cl)c3)c2cc1OC,82
2,Nc1n[nH]c2nc3ccccc3nc12,98
3,COc1ccc(Cl)cc1NC(=O)Nc1cc(C)nc2ccccc12,96
4,COc1cc2ncnc(Nc3cccc(Cl)c3)c2cc1OC,84
5,Cc1cc(C)c(/C=C2\C(=O)Nc3ccccc32)[nH]1,76
6,CC(C)N(CCC(=O)c1ccc2ccccc2c1)Cc1ccccc1,83
7,N#Cc1c(NC(=O)c2cccc3ccccc23)sc2c1CCCC2,94
8,NC(=O)c1cccc(-c2cc(Nc3ccc(OC(F)(F)F)cc3)ncn2)c1,95
9,Nc1ncnc2c1cnn2-c1ccccc1,93
10,NC(=O)Nc1sc(-c2ccc(F)cc2)cc1C(N)=O,84
11,O=C(Nc1nc2ccccc2n1CCN1CCOCC1)c1cccc([N+](=O)[O-])c1,11
12,Cn1c2ccccc2c2c3c(c4c5ccccc5n(CCC#N)c4c21)CNC3=O,47
13,CC(C)(C)c1nc2c3ccc(F)cc3c3c(=O)[nH]ccc3c2[nH]1,55
14,COc1cc2c(cc1OC)-c1n[nH]c(Nc3cccc(F)c3)c1C2,73
15,O=C(c1cc2cc(O)ccc2[nH]1)c1cc2cc(O)ccc2[nH]1,65
16,O=C1NC(=O)C(c2cn(CCCn3ccnc3)c3ccccc23)=C1Nc1ccccc1,81
17,CCCCc1c(-c2ccc(O)cc2)[nH]c2nccnc12,52
18,COc1ccc(-c2cnc3c(-c4ccsc4)cnn3c2)cc1,98
19,COc1ccc(COc2ccc(Cc3cnc(N)nc3N)cc2OC)cc1,76

# Biological target: Interleukin-1 receptor-associated kinase 1 (Homo sapiens) (UniProt P51617)
# Conditions: at 10 µM
row,SMILES,residual activity [%]
1,Nc1nc(Nc2ccc(S(N)(=O)=O)cc2)nn1C(=O)c1c(F)cccc1F,43
2,O=S(=O)(NCCNC/C=C/c1ccc(Br)cc1)c1cccc2cnccc12,75
3,Nc1n[nH]c2nc3ccccc3nc12,98
4,COc1ccc(Cl)cc1NC(=O)Nc1cc(C)nc2ccccc12,100
5,COc1ccc(CNC(=O)Nc2ncc([N+](=O)[O-])s2)cc1,103
6,COc1cc2ncnc(Nc3cccc(Cl)c3)c2cc1OC,35
7,Cc1cc(C)c(/C=C2\C(=O)Nc3ccccc32)[nH]1,75
8,CC(C)N(CCC(=O)c1ccc2ccccc2c1)Cc1ccccc1,77
9,N#Cc1c(NC(=O)c2cccc3ccccc23)sc2c1CCCC2,95
10,NC(=O)c1cccc(-c2cc(Nc3ccc(OC(F)(F)F)cc3)ncn2)c1,93
11,Nc1ncnc2c1cnn2-c1ccccc1,84
12,NC(=O)Nc1sc(-c2ccc(F)cc2)cc1C(N)=O,49
13,O=C(Nc1nc2ccccc2n1CCN1CCOCC1)c1cccc([N+](=O)[O-])c1,16
14,Cn1c2ccccc2c2c3c(c4c5ccccc5n(CCC#N)c4c21)CNC3=O,44
15,CC(C)(C)c1nc2c3ccc(F)cc3c3c(=O)[nH]ccc3c2[nH]1,62
16,c1ccc(-c2cnc(Nc3ccc(OCCN4CCCC4)cc3)s2)cc1,42
17,COc1cc2c(cc1OC)-c1n[nH]c(Nc3cccc(F)c3)c1C2,68
18,O=C(c1cc2cc(O)ccc2[nH]1)c1cc2cc(O)ccc2[nH]1,23
19,O=C1NC(=O)C(c2cn(CCCn3ccnc3)c3ccccc23)=C1Nc1ccccc1,76
20,CCCCc1c(-c2ccc(O)cc2)[nH]c2nccnc12,53
21,O=C(c1ccccc1)c1ccc(N2CCOCC2)cc1O,89
22,COc1ccc(-c2cnc3c(-c4ccsc4)cnn3c2)cc1,84
23,COc1ccc(COc2ccc(Cc3cnc(N)nc3N)cc2OC)cc1,67

# Biological target: T1, Interleukin-1 receptor-associated kinase 4 (Homo sapiens) (UniProt Q9NWZ3)
# T1 sequence (whole entry): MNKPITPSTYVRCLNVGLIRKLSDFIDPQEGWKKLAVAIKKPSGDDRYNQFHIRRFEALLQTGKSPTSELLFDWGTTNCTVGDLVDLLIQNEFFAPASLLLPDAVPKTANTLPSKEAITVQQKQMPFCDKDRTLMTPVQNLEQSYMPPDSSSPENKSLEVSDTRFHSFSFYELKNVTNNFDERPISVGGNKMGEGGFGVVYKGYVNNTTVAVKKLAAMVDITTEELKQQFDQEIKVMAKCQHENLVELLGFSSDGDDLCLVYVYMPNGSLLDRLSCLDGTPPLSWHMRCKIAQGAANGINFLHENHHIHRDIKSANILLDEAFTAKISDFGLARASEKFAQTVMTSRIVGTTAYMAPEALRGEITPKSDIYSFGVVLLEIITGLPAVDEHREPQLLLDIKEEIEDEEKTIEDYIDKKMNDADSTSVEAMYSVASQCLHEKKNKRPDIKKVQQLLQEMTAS
# Conditions: at 1 µM
row,SMILES,residual activity [%]
1,Nc1nc(Nc2ccc(S(N)(=O)=O)cc2)nn1C(=O)c1c(F)cccc1F,96
2,Nc1n[nH]c2nc3ccccc3nc12,93
3,CCOc1nc(NC(=O)Cc2cc(OC)ccc2OC)cc(N)c1C#N,81
4,COc1ccc(CNC(=O)Nc2ncc([N+](=O)[O-])s2)cc1,72
5,COc1cc2ncnc(Nc3cccc(Cl)c3)c2cc1OC,64
6,Cc1cc(C)c(/C=C2\C(=O)Nc3ccccc32)[nH]1,39
7,N#Cc1c(NC(=O)c2cccc3ccccc23)sc2c1CCCC2,96
8,NC(=O)Nc1sc(-c2ccc(F)cc2)cc1C(N)=O,46
9,O=C(Nc1nc2ccccc2n1CCN1CCOCC1)c1cccc([N+](=O)[O-])c1,13
10,Cn1c2ccccc2c2c3c(c4c5ccccc5n(CCC#N)c4c21)CNC3=O,-1
11,CC(C)(C)c1nc2c3ccc(F)cc3c3c(=O)[nH]ccc3c2[nH]1,61
12,c1ccc(-c2cnc(Nc3ccc(OCCN4CCCC4)cc3)s2)cc1,124
13,COc1cc2c(cc1OC)-c1n[nH]c(Nc3cccc(F)c3)c1C2,76
14,O=C(c1cc2cc(O)ccc2[nH]1)c1cc2cc(O)ccc2[nH]1,50
15,O=C1NC(=O)C(c2cn(CCCn3ccnc3)c3ccccc23)=C1Nc1ccccc1,45
16,CCCCc1c(-c2ccc(O)cc2)[nH]c2nccnc12,71
17,O=C(c1ccccc1)c1ccc(N2CCOCC2)cc1O,117
18,COc1ccc(-c2cnc3c(-c4ccsc4)cnn3c2)cc1,124
